The whole screen tested about 68,000 compounds, of which about 2,700 (4%) showed an effect of 50% or more. Only a selection was taken, and strong results are over-represented in it overall.

This experiment has as its system Plasmodium berghei. Put plainly: Screen against P. berghei liver stage (PbLuc), transformed with Luciferase, at 2uM. The format is functional, HepG2. To be noted: tested at 2 uM.
With `Cc1cc(CN(C)C(=O)C(c2cccnc2)N2CCOCC2)n[nH]1` (stereo not given), the INHIBITION turned out to be 39.92%.

With `Cc1ccc(-n2ccnc2)c(C(=O)NCCOCC2CCCO2)c1` (stereo not given), the INHIBITION turned out to be 51.4%.

For the molecule `Cc1noc2ncc(C(=O)NCC3CCN(C(C)C)C3)cc12` (stereo not given), the INHIBITION came out at -5.2%.

In the case of `CCN(CCO)C(=O)C1CCC(=O)N(CCc2cccc(F)c2)C1` (stereo not given), the INHIBITION is 30.62%.

Regarding `Cc1ccc(C(=O)NC2CCCN(C)C2)c(=O)[nH]1` (stereo not given), the INHIBITION stood at 52.84%.

In the case of `Cc1cc(C[C@@H]2COC[C@@H]2NC(=O)CN2CCc3ccccc3C2)on1`, the INHIBITION is 54.49%.

For the molecule `CC(C)c1ncncc1C(=O)N1CCN(Cc2cscn2)CC1`, the INHIBITION was -43.47%.

As to `CCOc1ccc(Cl)c(C(=O)N(C)C)n1`, the INHIBITION is given as -23.4%.

For the molecule `Cc1cc(C)nc(N2Cc3cnn(Cc4ccc(F)cc4)c3C2)n1`, the INHIBITION was determined as -51.41%.

Regarding `NCC1(c2cccc(C(F)(F)F)c2)CC1`, the INHIBITION worked out at 74.11%.

Consider `CC(=O)N1CCC2(CC1)COCCN2CCN(C)C`, for which the INHIBITION is on record as 0.04%.

As to `CCc1nc(C2CCCN2C(=O)CCc2c(C)noc2Cl)no1` (stereo not given), the INHIBITION is given as 51.94%.

In the case of `Cc1nc(C)c(CN2CCC(N(C)Cc3nnc(C4CC4)o3)C2)s1` (stereo not given), the INHIBITION is 37.9%.

`COCC(=O)N1CCc2cccc(S(=O)(=O)N3CCOCC3)c2C1`: the INHIBITION is 13.24%.

`NC(=O)N1CC2(CCNCC2)c2cc(Cl)ccc21`: the INHIBITION is listed as 6.12%.

Consider `CC(C)C(CCO)NC(=O)Nc1ccc(-c2csnn2)cc1` (stereo not given), for which the INHIBITION is reported as 12.78%.

For `CN(C)c1cc(CNC(=O)c2ccccc2S(C)(=O)=O)ccn1`, the INHIBITION is on record as -33.95%.

For `O=C(NCc1cccnc1N1CCCCC1)c1cccs1`, the INHIBITION was -27.83%.

With `NC(=O)C(NC1CCN(CC2CCCCC2)CC1)c1ccccc1` (stereo not given), the INHIBITION is listed as 15.27%.

Turning to `COC(=O)CNC(=O)CSCc1nc(O)c2cc(C)sc2n1`, the INHIBITION amounted to -2.99%.

For `CSc1nc2ncc3c(=O)n(CCN4CCCCC4)ccc3n2n1`, the INHIBITION was 8.9%.

As for `CC(=O)N1N=C(c2cccs2)OC1C(=O)Nc1ccc(C(C)C)cc1` (stereo not given), the INHIBITION is 19.09%.

Regarding `CN(Cc1c(F)cccc1Cl)C(=O)c1cnn(CCN2CCOCC2)c1`, the INHIBITION is -9.03%.

Take `CSCCCN1CCCC1c1noc(C)n1` (stereo not given): the INHIBITION is recorded as -8.84%.

For the molecule `Cc1ccc(CN[C@@H]2COC[C@H]2Cc2cc(C)no2)cc1`, the INHIBITION is 20.08%.

With `COCCOCC(=O)Nc1ccc(F)cc1C`, the INHIBITION turned out to be 52.74%.

For the molecule `Cc1cc2ncc(C(C)NCc3cccnc3)c(C)n2n1` (stereo not given), the INHIBITION is 19.6%.

In the case of `O=C(CCc1ccccc1F)NS(=O)(=O)c1ccc2c(c1)OCCO2`, the INHIBITION was 7.71%.

As for `CS(=O)(=O)NCC1CCCN(C(=O)Nc2cccc3ccccc23)C1` (stereo not given), the INHIBITION worked out at 58.93%.

On to `Fc1cnc(N2CCn3c(CN4CCCC4)nnc3C2)nc1`, for which the INHIBITION amounted to -55.08%.

As for `OCCC[C@@H]1CN(c2ncc(Cl)cc2Cl)CC[C@@H]1N1CCOCC1`, the INHIBITION was -69.21%.

For `COc1ccc(C(C)NC(=O)NCCCn2cncn2)cc1F` (stereo not given), the INHIBITION came to -40.52%.

Consider `O=S(=O)(Cc1ccccc1)c1nnc(N2CCOCC2)s1`, for which the INHIBITION was found to be 52.08%.

For the molecule `Cc1nc(-c2ccccc2)cc2nn(CC(N)=O)c(=O)n12`, the INHIBITION is 20.88%.

Take `CC(C(=O)NCc1ccnc(N2CCN(C)CC2)c1)n1cccn1` (stereo not given): the INHIBITION worked out at 53.12%.

With `CCCNC(=O)NCc1nc(C)c(C)o1`, the INHIBITION came out at 22.34%.

`CN(Cc1cccc(OC(F)(F)F)c1)C(=O)c1cnsn1`: the INHIBITION is recorded as 10.1%.

With `O=S(=O)(c1ccccc1)N1CCC2(CCCN2Cc2ccc(Cl)cc2)C1` (stereo not given), the INHIBITION was -28.17%.

Consider `CN1CCN(S(=O)(=O)c2cccc(S(=O)(=O)C3CCS(=O)(=O)C3)c2)CC1` (stereo not given), for which the INHIBITION was found to be 28.43%.

In the case of `Cc1ccc(C(=O)N2C[C@H]3CN(Cc4csc(C)n4)C[C@H]3C2)cn1`, the INHIBITION is recorded as 5.38%.

Regarding `CCc1nc(C2CCCN2C(=O)CCCn2cncn2)no1` (stereo not given), the INHIBITION is 37.31%.

For `CC(NC(=O)N1CCN(c2ccccc2)CC1)c1nncn1C` (stereo not given), the INHIBITION stood at 50.72%.

For the molecule `O=C(NCc1cncc2c1CCN(CC1CCOC1)C2)c1ccno1` (stereo not given), the INHIBITION came out at 69.13%.

On to `COCCn1cnc(-c2nc(C(=O)N3CCOCC3)c3ccccn23)c1`, for which the INHIBITION is reported as 11.37%.

For the molecule `Cc1cnn(CC2CCCN2C(=O)c2ccc3[nH]c(=O)[nH]c3c2)c1` (stereo not given), the INHIBITION turned out to be -73.25%.

For `CCCN(CC(=O)N(C)C)C(=O)c1ccc(-c2nc(C)cs2)cc1`, the INHIBITION was -0.15%.

In the case of `CC(C1CC1)N(C)C(=O)CCn1cccn1` (stereo not given), the INHIBITION came to 31.51%.

Take `CC(Cn1cncn1)NC(=O)NCC(C)(C)c1ccc(F)cc1` (stereo not given): the INHIBITION worked out at 38.1%.

In the case of `CC(C)S(=O)(=O)NCC(Cc1cccc(F)c1)N1CCNC1=O` (stereo not given), the INHIBITION is given as 53.44%.

For `O=C(C1CC(=O)N(c2ccccc2)C1)N1CCC2(CC1)OCCO2` (stereo not given), the INHIBITION was found to be 28.17%.

For the molecule `N#CCCn1nc(C(F)(F)F)c2c1CCC2`, the INHIBITION was 10.83%.

In the case of `Cc1noc(C)c1NC(=O)NC1CCN(C(=O)OC(C)(C)C)CC1`, the INHIBITION is recorded as 11.92%.

For `Cc1cnn(CC2CCCCN2C(=O)c2ccc3[nH]nnc3c2)c1` (stereo not given), the INHIBITION was 39.32%.

Consider `CC(NC(=O)NCCS(C)(=O)=O)c1ccc2c(c1)CCC(=O)N2` (stereo not given), for which the INHIBITION stood at 60.13%.

Consider `O=C1CCC2(CCC(NCc3ccoc3)CC2)N1` (stereo not given), for which the INHIBITION was -29.46%.

The values are drawn from ChEMBL document CHEMBL4513216, “Probing the Open Global Health Chemical Diversity Library for Multistage-Active Starting Points for Next-Generation Antimalarials” (ACS Infect Dis, 2020).
